T1: RBFOX1 RRM RbFoxmut (Fox-RRM*) (Homo sapiens, UniProt Q9NWB1 109-208, R118D;E147R;N151S;E152T)
T1 sequence: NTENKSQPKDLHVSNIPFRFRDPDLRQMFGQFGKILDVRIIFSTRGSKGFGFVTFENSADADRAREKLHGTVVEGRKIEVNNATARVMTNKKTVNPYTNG

B1: ACUUGAG (DNA:RNA)
RNA: GGGAGACCGGAAUUCAGAUUGUCCACUUGAGUUAAAUCCCGUCGUAGCCACCA
DNA 1: CAATCTGAATTCCGGTCTCCC
DNA 2: TGGTGGCTACGACGGGATT
B2: AGGGUAC (DNA:RNA)
RNA: B1 RNA with C26G, U27G, U28G, G29U, G31C
DNA 1: CAATCTGAATTCCGGTCTCCC
DNA 2: TGGTGGCTACGACGGGATT
B3: UUAACCU (DNA:RNA)
RNA: GGGAGACCGGAAUUCAGAUUGUCCUUAACCUUUAAAUCCCGUCGUAGCCACCA
DNA 1: CAATCTGAATTCCGGTCTCCC
DNA 2: TGGTGGCTACGACGGGATT
B4: UCCAUCA (DNA:RNA)
RNA: B3 RNA with U26C, A27C, C29U, U31A
DNA 1: CAATCTGAATTCCGGTCTCCC
DNA 2: TGGTGGCTACGACGGGATT
B5: GGCAGCU (DNA:RNA)
RNA: B3 RNA with U25G, U26G, A27C, C29G
DNA 1: CAATCTGAATTCCGGTCTCCC
DNA 2: TGGTGGCTACGACGGGATT
B6: GUCGAGC (DNA:RNA)
RNA: B3 RNA with U25G, A27C, A28G, C29A, C30G, U31C
DNA 1: CAATCTGAATTCCGGTCTCCC
DNA 2: TGGTGGCTACGACGGGATT
B7: GCAUGGC (DNA:RNA)
RNA: B1 RNA with A25G, U27A, A30G, G31C
DNA 1: CAATCTGAATTCCGGTCTCCC
DNA 2: TGGTGGCTACGACGGGATT
B8: GCAUUGG (DNA:RNA)
RNA: B1 RNA with A25G, U27A, G29U, A30G
DNA 1: CAATCTGAATTCCGGTCTCCC
DNA 2: TGGTGGCTACGACGGGATT
B9: GUCAUGG (DNA:RNA)
RNA: B3 RNA with U25G, A27C, C29U, C30G, U31G
DNA 1: CAATCTGAATTCCGGTCTCCC
DNA 2: TGGTGGCTACGACGGGATT
B10: GCAUGGG (DNA:RNA)
RNA: B1 RNA with A25G, U27A, A30G
DNA 1: CAATCTGAATTCCGGTCTCCC
DNA 2: TGGTGGCTACGACGGGATT
B11: GCAUAGC (DNA:RNA)
RNA: B1 RNA with A25G, U27A, G29A, A30G, G31C
DNA 1: CAATCTGAATTCCGGTCTCCC
DNA 2: TGGTGGCTACGACGGGATT
B12: GCAAUGG (DNA:RNA)
RNA: B1 RNA with A25G, U27A, U28A, G29U, A30G
DNA 1: CAATCTGAATTCCGGTCTCCC
DNA 2: TGGTGGCTACGACGGGATT
B13: GCAUGGU (DNA:RNA)
RNA: B1 RNA with A25G, U27A, A30G, G31U
DNA 1: CAATCTGAATTCCGGTCTCCC
DNA 2: TGGTGGCTACGACGGGATT
B14: CCAUGGU (DNA:RNA)
RNA: B1 RNA with A25C, U27A, A30G, G31U
DNA 1: CAATCTGAATTCCGGTCTCCC
DNA 2: TGGTGGCTACGACGGGATT
B15: GCCAUGG (DNA:RNA)
RNA: B1 RNA with A25G, U27C, U28A, G29U, A30G
DNA 1: CAATCTGAATTCCGGTCTCCC
DNA 2: TGGTGGCTACGACGGGATT
B16: GGCAUGG (DNA:RNA)
RNA: B1 RNA with A25G, C26G, U27C, U28A, G29U, A30G
DNA 1: CAATCTGAATTCCGGTCTCCC
DNA 2: TGGTGGCTACGACGGGATT
B17: GCAUGGA (DNA:RNA)
RNA: B1 RNA with A25G, U27A, A30G, G31A
DNA 1: CAATCTGAATTCCGGTCTCCC
DNA 2: TGGTGGCTACGACGGGATT
B18: CGCAUGG (DNA:RNA)
RNA: B1 RNA with A25C, C26G, U27C, U28A, G29U, A30G
DNA 1: CAATCTGAATTCCGGTCTCCC
DNA 2: TGGTGGCTACGACGGGATT
B19: UGGUGUC (DNA:RNA)
RNA: B1 RNA with A25U, C26G, U27G, A30U, G31C
DNA 1: CAATCTGAATTCCGGTCTCCC
DNA 2: TGGTGGCTACGACGGGATT
B20: AAUUGGG (DNA:RNA)
RNA: B1 RNA with C26A, A30G
DNA 1: CAATCTGAATTCCGGTCTCCC
DNA 2: TGGTGGCTACGACGGGATT
B21: UGUUGGC (DNA:RNA)
RNA: B1 RNA with A25U, C26G, A30G, G31C
DNA 1: CAATCTGAATTCCGGTCTCCC
DNA 2: TGGTGGCTACGACGGGATT
B22: GUUAACC (DNA:RNA)
RNA: B3 RNA with U25G, A27U, C29A, U31C
DNA 1: CAATCTGAATTCCGGTCTCCC
DNA 2: TGGTGGCTACGACGGGATT
B23: UUCCCAG (DNA:RNA)
RNA: B3 RNA with A27C, A28C, C30A, U31G
DNA 1: CAATCTGAATTCCGGTCTCCC
DNA 2: TGGTGGCTACGACGGGATT
B24: GUUACAG (DNA:RNA)
RNA: B1 RNA with A25G, C26U, U28A, G29C
DNA 1: CAATCTGAATTCCGGTCTCCC
DNA 2: TGGTGGCTACGACGGGATT
B25: AGGUUCG (DNA:RNA)
RNA: B1 RNA with C26G, U27G, G29U, A30C
DNA 1: CAATCTGAATTCCGGTCTCCC
DNA 2: TGGTGGCTACGACGGGATT
B26: GUCCAGG (DNA:RNA)
RNA: B1 RNA with A25G, C26U, U27C, U28C, G29A, A30G
DNA 1: CAATCTGAATTCCGGTCTCCC
DNA 2: TGGTGGCTACGACGGGATT
B27: ACCAGGU (DNA:RNA)
RNA: B1 RNA with U27C, U28A, A30G, G31U
DNA 1: CAATCTGAATTCCGGTCTCCC
DNA 2: TGGTGGCTACGACGGGATT
B28: GUUCAGG (DNA:RNA)
RNA: B1 RNA with A25G, C26U, U28C, G29A, A30G
DNA 1: CAATCTGAATTCCGGTCTCCC
DNA 2: TGGTGGCTACGACGGGATT
B29: AGGUUGU (DNA:RNA)
RNA: B1 RNA with C26G, U27G, G29U, A30G, G31U
DNA 1: CAATCTGAATTCCGGTCTCCC
DNA 2: TGGTGGCTACGACGGGATT
B30: AGGUUUG (DNA:RNA)
RNA: B1 RNA with C26G, U27G, G29U, A30U
DNA 1: CAATCTGAATTCCGGTCTCCC
DNA 2: TGGTGGCTACGACGGGATT
B31: AGCGAUU (DNA:RNA)
RNA: B1 RNA with C26G, U27C, U28G, G29A, A30U, G31U
DNA 1: CAATCTGAATTCCGGTCTCCC
DNA 2: TGGTGGCTACGACGGGATT

Substitutions are numbered along the chain they refer to; changes in the protein carry UniProt numbers. The full ranking holds about 16,000 sequences; the median of “ka relative to ugcaugu” is about 0.096, and the highest 2% start at about 0.35. For the sample, the highest values were picked, then their nearest neighbours and some sequences at random.

In the test the target is T1, RBFOX1 RRM RbFoxmut (Fox-RRM*). The test can be described thus: EMSA; HiTS-Eq, 1 nM pool, 10 min; buffer printed only for the single-RNA assays: 10 mM Tris pH 7.5, 150 mM NaCl, 3.4 mM EDTA, 0.001% NP-40, 30 C. The following applies: tags: His6 N-terminal (pET28a); label: 5' 32P. A digest of the protocol:
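Purified wild-type or mutant RbFox RRM at increasing concentrations was equilibrated with 1 nM of 5′-radiolabelled RNA carrying 7 randomized nucleotides for 10 min in 50 µL. Unbound RNA was separated by 8% native PAGE and sequenced. Relative association constants came from read-count changes of each RNA species compared with the control reaction, normalised to the cognate motif.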
In general terms: In EMSA bound probe runs differently from free probe, usually more slowly.
Take B1: the binding signal is 0.13 KA relative to UGCAUGU.

Consider B2, for which the binding signal was 0.106 KA relative to UGCAUGU.

Turning to B3, the binding signal is 0.0822 KA relative to UGCAUGU.

With B4, the binding signal was 0.0673 KA relative to UGCAUGU.

As to B5, the binding signal is 0.0642 KA relative to UGCAUGU.

Regarding B6, the binding signal was 0.0952 KA relative to UGCAUGU.

With B7, the binding signal was 0.497 KA relative to UGCAUGU.

Take B8: the binding signal is 0.179 KA relative to UGCAUGU.

Regarding B9, the binding signal was 0.154 KA relative to UGCAUGU.

As for B10, the binding signal is 0.322 KA relative to UGCAUGU.

Turning to B11, the binding signal is 0.126 KA relative to UGCAUGU.

B12: the binding signal was 0.0714 KA relative to UGCAUGU.

For B13, the binding signal is 0.753 KA relative to UGCAUGU.

Consider B14, for which the binding signal is 0.125 KA relative to UGCAUGU.

For B15, the binding signal was 0.12 KA relative to UGCAUGU.

Turning to B16, the binding signal was 0.524 KA relative to UGCAUGU.

On to B17, for which the binding signal is 0.23 KA relative to UGCAUGU.

B18: the binding signal is 0.804 KA relative to UGCAUGU.

For B19, the binding signal is 0.281 KA relative to UGCAUGU.

Regarding B20, the binding signal is 0.0731 KA relative to UGCAUGU.

Take B21: the binding signal is 0.0854 KA relative to UGCAUGU.

For the molecule B22, the binding signal was 0.0736 KA relative to UGCAUGU.

For B23, the binding signal is 0.103 KA relative to UGCAUGU.

For B24, the binding signal is 0.114 KA relative to UGCAUGU.

Turning to B25, the binding signal is 0.357 KA relative to UGCAUGU.

As for B26, the binding signal was 0.0991 KA relative to UGCAUGU.

B27: the binding signal was 0.11 KA relative to UGCAUGU.

As for B28, the binding signal is 0.0776 KA relative to UGCAUGU.

As for B29, the binding signal is 0.332 KA relative to UGCAUGU.

B30: the binding signal was 0.525 KA relative to UGCAUGU.

As to B31, the binding signal was 0.072 KA relative to UGCAUGU.

Source of the values: publication PMC9911399, “Two distinct binding modes provide the RNA-binding protein RbFox with extraordinary sequence specificity”.
